Pol iota inh – qHTS for Inhibitors of Polymerase Iota | Pol iota fluorescent replication assay, 10 min | AID 588590, 2011 | 390,000 compounds, 1% hits | Potency, µM (doses to about 115 µM), for inactives: at the top dose activity, negative = inhibition, hits mostly inhibitors; further: potency means the concentration at half of the fitted maximal effect
Target sequence (Q9UNA4 whole entry, looked up): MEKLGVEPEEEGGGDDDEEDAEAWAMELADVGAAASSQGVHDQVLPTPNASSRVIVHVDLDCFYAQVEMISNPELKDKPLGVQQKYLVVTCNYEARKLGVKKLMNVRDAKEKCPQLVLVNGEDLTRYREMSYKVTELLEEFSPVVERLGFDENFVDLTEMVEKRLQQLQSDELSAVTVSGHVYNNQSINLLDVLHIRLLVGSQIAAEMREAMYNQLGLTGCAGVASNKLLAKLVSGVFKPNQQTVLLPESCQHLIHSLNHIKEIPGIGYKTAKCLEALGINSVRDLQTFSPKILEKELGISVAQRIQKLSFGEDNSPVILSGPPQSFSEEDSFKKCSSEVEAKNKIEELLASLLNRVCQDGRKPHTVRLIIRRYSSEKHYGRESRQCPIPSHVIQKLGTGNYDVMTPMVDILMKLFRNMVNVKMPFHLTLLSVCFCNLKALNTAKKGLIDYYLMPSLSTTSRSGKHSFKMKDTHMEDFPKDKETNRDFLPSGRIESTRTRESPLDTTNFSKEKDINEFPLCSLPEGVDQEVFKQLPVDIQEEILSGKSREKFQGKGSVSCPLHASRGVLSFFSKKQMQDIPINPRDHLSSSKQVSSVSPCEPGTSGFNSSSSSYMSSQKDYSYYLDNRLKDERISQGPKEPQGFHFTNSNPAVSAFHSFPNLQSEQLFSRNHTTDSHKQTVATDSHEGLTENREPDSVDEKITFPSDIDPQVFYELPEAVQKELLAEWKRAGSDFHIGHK
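Fluorescent replication assay read twice, at 0 min and 10 min after adding 50 nM (final) substrate. Enzyme (10 nM) and compounds were first incubated 15 min at room temperature; enzyme-free buffer wells were negative controls.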
Pol eta inh-1 – qHTS for Inhibitors of Polymerase Eta | DNA polymerase eta (Homo sapiens), Q9Y253 | recombinant Pol eta, fluorescent DNA replication assay | Potency, µM (series often up to 114 µM), for inactives: at the highest dose activity change, negative = inhibition, actives largely listed as inhibitors | 390,000 compounds, 1.2% hits; further: potency means the concentration at half of the fitted maximal effect; on the % scale 0 is the no-effect control and ±100 the full control effect
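Pol eta at 10 nM preincubated with compounds 15 min at room temperature; reaction started with fluorescent substrate (50 nM final) and read kinetically at 0 and 10 min.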
WRN inhibitor – qHTS for Inhibitors of WRN Helicase | Bifunctional 3'-5' exonuclease/ATP-dependent helicase WRN (Homo sapiens), Q14191 | WRN helicase unwinding, fluorescent forked duplex, kinetic | AID 651768, 2012 | 360,000 compounds, 0.46% hits | Potency, µM (titrated, usually from 114 µM), inactives show at the top dose activity change, negative = inhibition, hits mostly inhibitors; further: potency means the concentration at half of the fitted maximal effect; on the % scale 0 is the no-effect control and ±100 the full control effect; nearly all actives have a fitted effect of over 55% in size
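Kinetic fluorescence helicase assay: unwinding of a quenched forked DNA duplex (100 nM final) with 2 mM ATP final raises red fluorescence (525/598 nm). Compounds sat 15 min at room temperature with 20 nM WRN beforehand.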
PI5P4Ka inh – qHTS for Inhibitors of phosphatidylinositol 5-phosphate 4-kinase (PI5P4K). AID 652105, 2013. max response, %. Phosphatidylinositol 5-phosphate 4-kinase type-2 alpha (Homo sapiens), P48426. PI5P4Kalpha enzyme, ADP-Glo luminescence, 60 min; stronger effect = lower value. 330,000 compounds, 1.2% hits; active means max response of -50% or lower; inconclusive means between -30% and -50%; inactive means -30% or higher; further: value at the top dose of about 77 µM; on the % scale 0 is the no-effect control and ±100 the full control effect
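Single end-point luminescence (ADP-Glo) quantified ADP from PI5P4Kalpha turnover; ATP 5 microM final, 1 h at RT, 0.1% CHAPS and 0.28 mM EGTA in HEPES pH 7.4.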
Pol beta inh-1 – qHTS Assay for Inhibitors of DNA Polymerase Beta; AID 485314, 2010; P06746; 340,000 compounds, 1.3% hits; Potency, µM (titrated, usually from 114 µM), for inactives: at the top dose activity change, negative = inhibition, usual class: inhibitors; Pol beta primer extension/strand displacement, fluorescence kinetic; further: potency means the concentration at half of the fitted maximal effect; on the % scale 0 is the no-effect control and ±100 the full control effect
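Kinetic readout of DNA synthesis with strand displacement by Pol beta. Compound and 10 nM enzyme sit 15 min at room temperature; 50 nM substrate starts the reaction, read immediately and at 10 min.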
Pol kappa inh-1 – qHTS for Inhibitors of Polymerase Kappa; Potency, µM (highest dose often 107 µM), for inactives: at the highest dose activity, negative = inhibition, usual class: inhibitors; AID 588579, 2011; 400,000 compounds, 0.53% hits; purified Pol kappa, fluorescent DNA synthesis assay, 10 min; further: potency means the concentration at half of the fitted maximal effect; on the % scale 0 is the no-effect control and ±100 the full control effect
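Inhibition of 10 nM Pol kappa is measured by a fluorescent read-out at 0 and 10 min following addition of 50 nM substrate (final), with a 15-min room-temperature compound preincubation.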
Pol beta inh-2 – Inhibitors of DNA Polymerase Beta: Hit validation; Pol beta primer extension/strand displacement, fluorescence kinetic; 250 compounds, 87% hits; AID 540280, 2011; Potency, µM, most hits filed as inhibitors; shares compounds with Pol beta inh-1; calls by dose curve; further: potency means the concentration at half of the fitted maximal effect
Klenow inh – Inhibitors of DNA Polymerase Beta: Hit Validation in Klenow Fragment Assay. shares compounds with Pol beta inh-1. Klenow exo- polymerase counter-screen, fluorescent DNA substrate. activity change, negative = inhibition, % at 57.1 µM. 250 tested, under 10 active
HIV RT counter – Inhibitors of DNA Polymerase Beta: Hit Validation in HIV-RT Assay. AID 540301, 2011. 250 tested, under 10 active. activity % (negative = inhibition, positive = activation), % at 57.1 µM. shares compounds with Pol beta inh-1. HIV-1 RT polymerase activity, counter-screen
POLB inh gel – Inhibitors of DNA Polymerase Beta: Hit Validation in Radiolabeled Extension Assay | shares compounds with Pol beta inh-1 | radiolabeled primer extension gel assay, phosphorimager | inhibition, % at 10 µM | 110 compounds, 91% hits | AID 540325, 2011;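 active means inhibition at 10 µM of 30% or more; inconclusive means no clear call, values can overlap the other calls; inactive means inhibition at 10 µM under 30%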
POLI cherry-pick – qHTS for Inhibitors of Polymerase Iota: Confirmatory Assay for Cherry-picked Compounds; AID 720496, 2013; 1,500 compounds, 77% hits; Potency, µM, most hits filed as inhibitors; shares compounds with Pol kappa inh-1; Pol iota primer extension, TAMRA/BHQ fluorescence; further: potency means the concentration at half of the fitted maximal effect
Pol kappa inh-2 – qHTS for Inhibitors of Polymerase Kappa: Confirmatory Assay for Cherry-picked Compounds; 920 compounds, 76% hits; shares compounds with Pol eta inh-1; purified Pol-kappa, fluorescent strand-displacement substrate; Potency, µM, hits mostly inhibitors; further: potency means the concentration at half of the fitted maximal effect
Pol eta inh-2 – qHTS for Inhibitors of Polymerase Eta: Confirmatory Assay for Cherry-picked Compounds | shares compounds with Pol eta inh-1 | Pol eta primer extension, TAMRA/BHQ fluorescence, 10 min | Potency, µM, usual class: inhibitors | 2,600 compounds, 64% hits | AID 720502, 2013; further: potency means the concentration at half of the fitted maximal effect
* = called active by the depositor; [ ] = another dose, or the depositor's remark. A selection: hits, their analogues and other compounds. The true share with any hit is near 2.8%. Unless noted, the call rests on the fitted dose curve; in most records, active means well fitted curve in the direction sought with a large enough effect; inconclusive means small, poorly fitted or top-dose-only effect, or another doubt; inactive means no such curve, though single readings can be large; an effect the other way counts as inactive or inconclusive.

O=C(NCCO)c1ccc(-c2ccc3nncn3c2)cc1 was read as WRN inhibitor -9% and PI5P4Ka inh -1.
CCOc1ccccc1NC(=O)C1CCN(C(=O)C2CC(=O)N(c3ccc(C)cc3)C2)CC1 (stereo unspecified) was read as Pol iota inh 28%, Pol eta inh-1 -13%, WRN inhibitor 3%, PI5P4Ka inh 1, Pol beta inh-1 15% and Pol kappa inh-1 -13%.
O=C(CSc1ccccn1)Nc1ccc2c(c1)C(=O)c1ccccc1C2=O was read as Pol iota inh 3%, Pol eta inh-1 inconclusive, WRN inhibitor 40µM*, PI5P4Ka inh -21, Pol beta inh-1 8.9µM*, Pol kappa inh-1 -24%, Pol beta inh-2 11*, Klenow inh -26, HIV RT counter 24, POLI cherry-pick 53*, Pol kappa inh-2 60* and Pol eta inh-2 60*.
For O=C1N=c2ccccc2=C1c1sc(Nc2ccc(O)cc2)nc1O the results were Pol iota inh 8.9µM*, Pol eta inh-1 32µM*, WRN inhibitor inconclusive, PI5P4Ka inh -65*, Pol beta inh-1 20µM*, Pol kappa inh-1 35µM*, Pol beta inh-2 7.9*, Klenow inh -38, HIV RT counter 6, POLI cherry-pick 47*, Pol kappa inh-2 17* and Pol eta inh-2 inconclusive.
Cc1ccc(-c2cc(-c3ccco3)c(C#N)c(=O)[nH]2)cc1 was read as Pol iota inh inconclusive, Pol eta inh-1 28µM*, WRN inhibitor 32µM*, PI5P4Ka inh -17, Pol beta inh-1 11µM*, Pol kappa inh-1 inconclusive, Pol beta inh-2 22*, Klenow inh -28, HIV RT counter -5, POLB inh gel 96*, POLI cherry-pick 21* and Pol eta inh-2 15*.
Screening COc1ncc2nc(-c3ccc(Cl)cc3)c(=O)n(Cc3cccs3)c2n1 returned Pol kappa inh-1 1%[60.1 µM].
`COC(=O)c1ccccc1NC(=O)c1ccc2nccnc2c1` gave Pol iota inh inconclusive, Pol eta inh-1 32µM*, WRN inhibitor -28%, PI5P4Ka inh inconclusive, Pol beta inh-1 3.2µM*, Pol kappa inh-1 inconclusive, Pol beta inh-2 35*, Klenow inh -27, HIV RT counter 39 and Pol eta inh-2 inconclusive.
For O=C(NNc1ccc([N+](=O)[O-])cc1)c1ccccc1Cl the results were Pol iota inh -16%, Pol eta inh-1 5%, WRN inhibitor -6%, PI5P4Ka inh -2, Pol beta inh-1 -9% and Pol kappa inh-1 -6%.
`O=C(NC[C@@H](O)CO)c1c(I)c(C(=O)NC[C@@H](O)CO)c(I)c(N(CCO)C(=O)CO)c1I` gave Pol kappa inh-1 5%[19.4 µM].
Screening Cc1ccc(S(=O)(=O)Cc2ccc(C(=O)N3CCc4ccccc4C3)o2)cc1 returned Pol iota inh inconclusive, Pol eta inh-1 20µM*, WRN inhibitor inconclusive, PI5P4Ka inh inconclusive, Pol beta inh-1 16µM*, Pol kappa inh-1 56µM*, Pol beta inh-2 35*, Klenow inh -10, HIV RT counter 3, POLI cherry-pick 42* and Pol eta inh-2 48*.
Screening COC(=O)c1c(NC(=O)CN2C(=O)NC3(CCC(C)CC3)C2=O)sc2c1CCC2 (stereo unspecified) returned Pol iota inh inconclusive, Pol eta inh-1 3%, WRN inhibitor -1%, PI5P4Ka inh 4 and Pol kappa inh-1 -13%.
For CC1CCC2(CC1)NC(=O)N(CC(=O)Nc1sc3c(c1C(N)=O)CCC3)C2=O (stereo unspecified) the results were Pol iota inh 11µM*, Pol eta inh-1 18µM*, WRN inhibitor 50µM*, PI5P4Ka inh -87*, Pol beta inh-1 5µM*, Pol kappa inh-1 inconclusive, Pol beta inh-2 20*, Klenow inh -11, HIV RT counter inconclusive, POLB inh gel 100*, POLI cherry-pick 38* and Pol eta inh-2 19*.
Cc1cc(C)cc(Nc2nc3ccccc3n3cnnc23)c1 was read as Pol iota inh -7%, Pol eta inh-1 8%, Pol beta inh-1 -17% and Pol kappa inh-1 -12%.
`CCn1c(SCC(=O)N/N=C/c2ccc(C)o2)nnc1-c1ccccc1` gave Pol iota inh 56%, Pol eta inh-1 -8%, WRN inhibitor 4%, PI5P4Ka inh -4, Pol beta inh-1 -1% and Pol kappa inh-1 2%.
